# Data reported in PubChem BioAssay (EPA / NIEHS).
# Records with an inconclusive call do not appear. Calls of active or inactive are those of the source. Rule for the calls: active = hit-call score of the fitted dose curve at least 0.9, where 1 is the maximum; inconclusive = response in the unintended direction; inactive = score below 0.9.
# Assays:
# [1] = biological target: guinea pig Opioid, Kappa 1 Receptor (OpiateK), OPRK1 (gene 100135587) (UniProt P41144); assay: NVS_GPCR_gOpiateK: NovaScreen (NVS) G Protein-Coupled Receptor Assay for guinea pig Opioid, Kappa 1 Receptor (OpiateK) (AID 2283252);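 note: radioligand displacement from kappa opioid receptor in guinea pig cerebellar membranes; active means reduced radioligand binding relative to DMSO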
# Procedure, shortened: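 Radioligand competition binding using guinea pig cerebellum membrane fraction; 2 h exposure; filter radiodetection. Single concentration 25 uM (duplicate), follow-up concentration-response for actives.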
# [2] = biological target: sheep Cyclooxygenase-1 (Cox1), PTGS1 (gene 443551) (UniProt P05979); assay: NVS_ENZ_oCOX1: NovaScreen (NVS) Enzymatic Assay for sheep Cyclooxygenase-1 (Cox1) (AID 2283239);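 note: actives reduce cyclooxygenase activity so potencies are for inhibitors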
# Procedure, shortened: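 Cell-free colorimetric assay of enzyme activity in a native extract of ovine seminal vesicles. Absorbance was read 0.66 hour after compound addition. Loss of signal relative to the DMSO negative control was scored, with actives from the 25 uM duplicate primary screen retested in concentration series.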
# [3] = biological target: human Adenosine A1 Receptor (AdoRA1), ADORA1 (gene 134) (UniProt P30542); assay: NVS_GPCR_hAdoRA1: NovaScreen (NVS) G Protein-Coupled Receptor Assay for human Adenosine A1 Receptor (AdoRA1) (AID 2283254)
# Procedure, shortened: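 Membranes from human cortical tissue were incubated with radioligand and test chemical for 1 hour, then filtered and counted. Activity was taken as signal loss relative to DMSO, screened at 25 uM in duplicate before concentration-response follow-up.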
# [4] = biological target: human Adenosine A2a Receptor (AdoRA2a), ADORA2A (gene 135) (UniProt P29274); assay: NVS_GPCR_hAdoRA2a: NovaScreen (NVS) G Protein-Coupled Receptor Assay for human Adenosine A2a Receptor (AdoRA2a) (AID 2283256)
# Procedure, shortened: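 Compounds screened in duplicate at 25 uM, with actives followed up in concentration series, for displacement of a radioligand from HEK293-derived receptor protein. Bound counts read by filter scintillation at 1.5 hours, DMSO as baseline.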
# [5] = biological target: guinea pig Leukotriene D4 Receptor (LTD4), CYSLTR1 (gene 100135514) (UniProt Q2NNR5); assay: NVS_GPCR_gLTD4: NovaScreen (NVS) G Protein-Coupled Receptor Assay for guinea pig Leukotriene D4 Receptor (LTD4) (AID 2283248)
# Procedure, shortened: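 Guinea pig lung membrane preparation; bound radioligand measured by filter scintillation after 1 h, loss of signal versus DMSO marking displacement. Compounds tested at 25 uM in duplicate, hits retested to max 50 uM.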
# [6] = biological target: human SRC Proto-Oncogene, Non-receptor Tyrosine Kinase (SRC), SRC (gene 6714) (UniProt P12931); assay: NVS_ENZ_hSRC: NovaScreen (NVS) Enzymatic Assay for human SRC Proto-Oncogene, Non-receptor Tyrosine Kinase (SRC) (AID 2283223)
# Procedure, shortened: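 Compounds passing 30% inhibition at 25 uM (duplicate) were titrated to a top concentration of 50 uM. Enzyme activity read by fluorescence with mobility-shift substrate/product separation after 1 h; DMSO baseline.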
# [7] = biological target: rabbit Imidazoline 2 Central (I2C), CKB (gene 100009085) (UniProt P00567); assay: NVS_ENZ_rabI2C: NovaScreen (NVS) Enzymatic Assay for rabbit Imidazoline 2 Central (I2C) (AID 2283228)
# Procedure, shortened: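 Rabbit brain membranes, cell-free; readout by filter-based scintillation counting 1.5 hours after dosing, loss of signal vs DMSO. Initial duplicate test at 25 uM, then concentration-response with 50 uM top concentration.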
# [8] = biological target: bovine Dopamine Receptor (DR), Non-selective Binding, DRD1 (gene 281125) (UniProt Q95136); assay: NVS_GPCR_bDR_NonSelective: NovaScreen (NVS) G Protein-Coupled Receptor Assay for bovine Dopamine Receptor (DR), Non-selective Binding (AID 2283241)
# Procedure, shortened: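 Filter-based radioligand binding with bovine striatal membrane, incubated 1 h; DMSO as negative baseline. Initial duplicate single-point test at 25 uM preceded concentration series for actives.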
# [9] = NVS_GPCR_bNPY_NonSelective: NovaScreen (NVS) G Protein-Coupled Receptor Assay for bovine Neuropeptide Y (NPY) Receptor, Non-selective Binding (AID 2283245)
# Procedure, shortened: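 Displacement of radioligand from bovine hippocampal membrane receptors, read by filtration and scintillation counting after 1 hour. Concentration-response to a top of 50 uM followed a 25 uM duplicate primary screen. Loss of signal versus DMSO.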
# [10] = test system: guinea pig Muscarinic, Peripheral (Mperiperal) Receptor, Non-selective Binding, gene 100379235; assay: NVS_GPCR_gMPeripheral_NonSelective: NovaScreen (NVS) G Protein-Coupled Receptor Assay for guinea pig Muscarinic, Peripheral (Mperiperal) Receptor, Non-selective Binding (AID 2283250)
# Procedure, shortened: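 Screened in duplicate at 25 uM, hits retested in concentration series to 50 uM max, using bladder membrane radioligand displacement from guinea pig. Filtration and scintillation counting 1 h post-dose, fitted relative to DMSO.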
# [11] = biological target: human Serotonin, 5-Hydroxytryptamine Receptor 5A (5HT5A), HTR5A (gene 3361) (UniProt P47898); assay: NVS_GPCR_h5HT5A: NovaScreen (NVS) G Protein-Coupled Receptor Assay for human Serotonin, 5-Hydroxytryptamine Receptor 5A (5HT5A) (AID 2283251)
# Procedure, shortened: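 Membranes from HEK293 cells, radioligand binding read by filtration and scintillation after 1 h. Single-concentration duplicate testing at 25 uM, then concentration-response for actives; positive-direction fitting relative to DMSO.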
# [12] = biological target: human Serotonin, 5-Hydroxytryptamine Receptor 6 (5HT6), HTR6 (gene 3362) (UniProt P50406); assay: NVS_GPCR_h5HT6: NovaScreen (NVS) G Protein-Coupled Receptor Assay for human Serotonin, 5-Hydroxytryptamine Receptor 6 (5HT6) (AID 2283253)
# Procedure, shortened: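 Filter scintillation counting of radioligand displacement from HEK293-expressed 5HT6, 1 hour post-dose, with loss of signal relative to DMSO. Single 25 uM duplicates first, with concentration series for confirmation.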
# [13] = biological target: human Serotonin, 5-Hydroxytryptamine Receptor 7 (5HT7), HTR7 (gene 3363) (UniProt P34969); assay: NVS_GPCR_h5HT7: NovaScreen (NVS) G Protein-Coupled Receptor Assay for human Serotonin, 5-Hydroxytryptamine Receptor 7 (5HT7) (AID 2283255);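 note: hits reduce specific radioligand binding relative to DMSO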
# Procedure, shortened: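 Filter-bound radioactivity counted after 1 h, with loss of specific radioligand binding fitted against DMSO. Membrane protein came from CHO cells expressing human 5HT7. Chemicals were tested first at 25 uM in duplicate, then in concentration series if active.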
# [14] = biological target: human Adrenergic, Alpha 2c Receptor (Adra2C), ADRA2C (gene 152) (UniProt P18825); assay: NVS_GPCR_hAdra2C: NovaScreen (NVS) G Protein-Coupled Receptor Assay for human Adrenergic, Alpha 2c Receptor (Adra2C) (AID 2283259)
# Procedure, shortened: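 Screened first in duplicate at 25 uM, with actives then run as concentration series. Membranes from Sf9 cells were exposed for 1 h, and displacement of radioligand was counted after filtration, using DMSO as baseline.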
# [15] = biological target: human Dopamine Receptor D4.4 (DRD4.4), DRD4 (gene 1815) (UniProt P21917); assay: NVS_GPCR_hDRD4.4: NovaScreen (NVS) G Protein-Coupled Receptor Assay for human Dopamine Receptor D4.4 (DRD4.4) (AID 2283264)
# Procedure, shortened: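 Filter-binding assay with a tritiated or iodinated ligand, cell-free receptor prepared from CHO, 1 hour. Loss of bound radioactivity versus DMSO; single 25 uM duplicate screen, then concentration-response for actives.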
# [16] = biological target: human Tropomyosin Receptor Kinase A (TRKA), NTRK1 (gene 4914) (UniProt P04629); assay: NVS_ENZ_hTrkA: NovaScreen (NVS) Enzymatic Assay for human Tropomyosin Receptor Kinase A (TRKA) (AID 2283224)
# Procedure, shortened: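 Compounds were screened at 25 uM in duplicate, then concentration series to a 50 uM top for those meeting threshold (e.g. 30% inhibition). Enzyme was recombinant human TrkA, incubated 1 h. Product formation was quantified by fluorescence after mobility-shift separation.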
# [17] = biological target: human Vascular Endothelial Growth Factor Receptor 2 (VEGFR2), KDR (gene 3791) (UniProt P35968); assay: NVS_ENZ_hVEGFR2: NovaScreen (NVS) Enzymatic Assay for human Vascular Endothelial Growth Factor Receptor 2 (VEGFR2) (AID 2283230)
# Procedure, shortened: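 Cell-free recombinant VEGFR2 kinase, fluorescent substrate with electrophoretic mobility-shift separation; read 1 h after dosing. Screened at 25 uM in duplicate, hits to concentration-response up to 50 uM; loss-of-signal versus DMSO.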
# [18] = biological target: human Adrenergic, Alpha 2A Receptor (Adra2A), ADRA2A (gene 150) (UniProt P08913); assay: NVS_GPCR_hAdra2A: NovaScreen (NVS) G Protein-Coupled Receptor Assay for human Adrenergic, Alpha 2A Receptor (Adra2A) (AID 2283257)
# Procedure, shortened: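 Displacement of a specific radioligand from HT29 membrane protein was counted by filter scintillation after 1 h. Compounds were screened in duplicate at 25 uM, and actives were retested in concentration series. Fitting was positive-direction against DMSO.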
# [19] = biological target: human Adrenergic, Beta 1 Receptor (Adrb1), ADRB1 (gene 153) (UniProt P08588); assay: NVS_GPCR_hAdrb1: NovaScreen (NVS) G Protein-Coupled Receptor Assay for human Adrenergic, Beta 1 Receptor (Adrb1) (AID 2283258)
# Procedure, shortened: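 Membranes/protein extracted from human neuroepithelioma cells, radioligand competition binding read by filtration and scintillation 2 h post-dose. Single 25 uM duplicate screen, then concentration-response follow-up; DMSO as negative control.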
# [20] = biological target: Beta-2 adrenergic receptor (Homo sapiens) (UniProt P07550); assay: NVS_GPCR_hAdrb2: NovaScreen (NVS) G Protein-Coupled Receptor Assay for human Adrenergic, Beta 2 Receptor (Adrb2) (AID 2283261)
# Procedure, shortened: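 Compounds screened in duplicate at 25 uM, then actives in concentration series. Human beta-2 receptor from CHO material, cell-free; radioligand displacement after 1 h measured by filtration and scintillation against DMSO baseline.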
# Sequence of sheep Cyclooxygenase-1 (Cox1), PTGS1 (gene 443551) (P05979 whole entry, looked up): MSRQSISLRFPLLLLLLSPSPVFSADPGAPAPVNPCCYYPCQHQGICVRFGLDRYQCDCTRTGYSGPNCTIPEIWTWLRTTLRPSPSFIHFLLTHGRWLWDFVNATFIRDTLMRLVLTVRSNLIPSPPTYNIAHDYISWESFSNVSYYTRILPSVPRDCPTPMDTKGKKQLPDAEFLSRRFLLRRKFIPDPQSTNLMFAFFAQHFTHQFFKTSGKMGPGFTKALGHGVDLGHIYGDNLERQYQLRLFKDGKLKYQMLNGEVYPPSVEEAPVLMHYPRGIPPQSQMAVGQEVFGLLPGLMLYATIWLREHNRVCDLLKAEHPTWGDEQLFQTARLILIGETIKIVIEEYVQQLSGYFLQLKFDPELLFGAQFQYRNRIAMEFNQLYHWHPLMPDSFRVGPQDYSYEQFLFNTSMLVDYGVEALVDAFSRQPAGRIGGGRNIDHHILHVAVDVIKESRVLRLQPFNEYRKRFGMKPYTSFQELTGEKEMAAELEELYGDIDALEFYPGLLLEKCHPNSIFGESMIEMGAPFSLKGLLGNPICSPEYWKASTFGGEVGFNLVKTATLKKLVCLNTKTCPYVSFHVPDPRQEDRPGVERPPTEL
# Sequence of guinea pig Leukotriene D4 Receptor (LTD4), CYSLTR1 (gene 100135514) (Q2NNR5 whole entry, looked up): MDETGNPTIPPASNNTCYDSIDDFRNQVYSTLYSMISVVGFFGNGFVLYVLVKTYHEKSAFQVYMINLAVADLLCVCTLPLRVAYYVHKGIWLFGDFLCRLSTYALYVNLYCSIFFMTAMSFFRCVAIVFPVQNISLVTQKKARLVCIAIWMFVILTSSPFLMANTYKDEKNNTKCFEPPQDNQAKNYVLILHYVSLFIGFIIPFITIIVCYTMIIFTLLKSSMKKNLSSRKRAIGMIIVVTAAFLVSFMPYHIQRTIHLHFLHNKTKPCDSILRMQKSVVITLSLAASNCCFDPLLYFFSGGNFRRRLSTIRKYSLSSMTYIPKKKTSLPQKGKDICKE
# Sequence of guinea pig Opioid, Kappa 1 Receptor (OpiateK), OPRK1 (gene 100135587) (P41144 whole entry, looked up): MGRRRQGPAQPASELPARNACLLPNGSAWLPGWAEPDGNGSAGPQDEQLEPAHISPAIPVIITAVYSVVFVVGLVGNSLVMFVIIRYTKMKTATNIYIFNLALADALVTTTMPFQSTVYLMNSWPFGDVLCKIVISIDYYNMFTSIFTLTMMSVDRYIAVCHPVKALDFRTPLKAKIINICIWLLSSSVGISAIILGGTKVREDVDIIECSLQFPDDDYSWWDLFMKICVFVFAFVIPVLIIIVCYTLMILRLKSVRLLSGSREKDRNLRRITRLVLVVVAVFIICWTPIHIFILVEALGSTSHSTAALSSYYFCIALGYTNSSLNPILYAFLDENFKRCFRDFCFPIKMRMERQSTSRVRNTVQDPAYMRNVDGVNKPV
# Sequence of human Adenosine A2a Receptor (AdoRA2a), ADORA2A (gene 135) (P29274 whole entry, looked up): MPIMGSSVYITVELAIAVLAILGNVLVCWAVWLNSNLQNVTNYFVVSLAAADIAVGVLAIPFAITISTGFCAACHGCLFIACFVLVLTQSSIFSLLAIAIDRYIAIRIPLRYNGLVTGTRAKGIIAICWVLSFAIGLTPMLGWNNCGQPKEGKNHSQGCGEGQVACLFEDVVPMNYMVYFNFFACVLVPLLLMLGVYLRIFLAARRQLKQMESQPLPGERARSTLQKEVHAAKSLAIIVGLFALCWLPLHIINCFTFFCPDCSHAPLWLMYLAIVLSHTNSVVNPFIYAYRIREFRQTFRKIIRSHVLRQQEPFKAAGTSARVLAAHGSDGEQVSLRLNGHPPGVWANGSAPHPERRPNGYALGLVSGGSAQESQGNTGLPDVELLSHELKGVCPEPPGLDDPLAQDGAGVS
# Sequence of human Serotonin, 5-Hydroxytryptamine Receptor 6 (5HT6), HTR6 (gene 3362) (P50406 whole entry, looked up): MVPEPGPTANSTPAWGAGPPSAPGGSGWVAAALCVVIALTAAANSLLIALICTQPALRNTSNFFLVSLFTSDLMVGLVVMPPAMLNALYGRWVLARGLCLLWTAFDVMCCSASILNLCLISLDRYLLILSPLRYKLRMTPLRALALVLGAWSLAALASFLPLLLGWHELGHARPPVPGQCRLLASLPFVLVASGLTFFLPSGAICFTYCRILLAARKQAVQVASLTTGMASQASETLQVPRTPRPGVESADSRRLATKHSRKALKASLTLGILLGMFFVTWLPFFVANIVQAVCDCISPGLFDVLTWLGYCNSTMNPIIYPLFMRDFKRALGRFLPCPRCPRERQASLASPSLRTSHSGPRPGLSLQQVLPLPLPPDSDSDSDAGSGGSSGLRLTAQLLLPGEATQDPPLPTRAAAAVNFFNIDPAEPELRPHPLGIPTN
# Sequence of human Adrenergic, Alpha 2c Receptor (Adra2C), ADRA2C (gene 152) (P18825 whole entry, looked up): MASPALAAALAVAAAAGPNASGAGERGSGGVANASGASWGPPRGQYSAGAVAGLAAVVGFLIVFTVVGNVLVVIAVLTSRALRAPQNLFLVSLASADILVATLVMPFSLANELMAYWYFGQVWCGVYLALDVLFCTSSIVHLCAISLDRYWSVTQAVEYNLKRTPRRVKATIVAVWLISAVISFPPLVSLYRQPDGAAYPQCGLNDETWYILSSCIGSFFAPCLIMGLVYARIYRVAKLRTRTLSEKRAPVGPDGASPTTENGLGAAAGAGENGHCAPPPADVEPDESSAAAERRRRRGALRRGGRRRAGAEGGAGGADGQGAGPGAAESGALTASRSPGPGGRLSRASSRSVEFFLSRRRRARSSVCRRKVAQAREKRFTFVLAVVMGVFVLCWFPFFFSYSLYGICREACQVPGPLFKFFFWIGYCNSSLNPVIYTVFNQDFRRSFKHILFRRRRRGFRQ
# Sequence of human Serotonin, 5-Hydroxytryptamine Receptor 7 (5HT7), HTR7 (gene 3363) (P34969 whole entry, looked up): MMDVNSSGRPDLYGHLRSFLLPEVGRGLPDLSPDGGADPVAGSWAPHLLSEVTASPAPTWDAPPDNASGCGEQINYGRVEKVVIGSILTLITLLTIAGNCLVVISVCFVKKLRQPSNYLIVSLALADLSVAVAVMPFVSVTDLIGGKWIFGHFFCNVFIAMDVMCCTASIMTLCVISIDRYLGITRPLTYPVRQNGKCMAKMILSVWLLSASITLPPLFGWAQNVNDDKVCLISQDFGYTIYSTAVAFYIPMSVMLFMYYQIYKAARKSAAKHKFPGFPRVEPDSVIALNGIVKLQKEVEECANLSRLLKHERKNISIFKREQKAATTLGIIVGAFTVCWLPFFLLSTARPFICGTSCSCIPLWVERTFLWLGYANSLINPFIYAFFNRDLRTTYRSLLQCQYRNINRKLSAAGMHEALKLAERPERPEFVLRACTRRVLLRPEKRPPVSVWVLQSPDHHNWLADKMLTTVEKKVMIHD
# Sequence of human Adenosine A1 Receptor (AdoRA1), ADORA1 (gene 134) (P30542 whole entry, looked up): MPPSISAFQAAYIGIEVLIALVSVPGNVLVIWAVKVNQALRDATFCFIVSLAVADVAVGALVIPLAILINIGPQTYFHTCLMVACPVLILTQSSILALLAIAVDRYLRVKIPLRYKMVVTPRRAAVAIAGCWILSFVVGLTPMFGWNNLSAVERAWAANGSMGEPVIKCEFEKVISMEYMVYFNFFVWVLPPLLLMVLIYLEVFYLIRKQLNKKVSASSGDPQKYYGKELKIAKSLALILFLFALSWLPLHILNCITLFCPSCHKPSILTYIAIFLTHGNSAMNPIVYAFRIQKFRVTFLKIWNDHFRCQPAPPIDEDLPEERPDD
# Sequence of rabbit Imidazoline 2 Central (I2C), CKB (gene 100009085) (P00567 whole entry, looked up): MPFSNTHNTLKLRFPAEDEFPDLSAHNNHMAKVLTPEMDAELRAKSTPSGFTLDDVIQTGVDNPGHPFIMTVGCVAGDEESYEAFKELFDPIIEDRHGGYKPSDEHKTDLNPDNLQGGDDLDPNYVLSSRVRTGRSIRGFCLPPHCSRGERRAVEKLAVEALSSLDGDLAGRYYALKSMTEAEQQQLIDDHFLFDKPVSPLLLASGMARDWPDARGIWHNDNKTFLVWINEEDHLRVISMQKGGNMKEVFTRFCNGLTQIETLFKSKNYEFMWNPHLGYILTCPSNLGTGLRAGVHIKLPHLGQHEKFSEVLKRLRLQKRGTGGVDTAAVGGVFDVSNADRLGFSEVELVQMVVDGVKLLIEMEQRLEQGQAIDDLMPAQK
# Sequence of human Serotonin, 5-Hydroxytryptamine Receptor 5A (5HT5A), HTR5A (gene 3361) (P47898 whole entry, looked up): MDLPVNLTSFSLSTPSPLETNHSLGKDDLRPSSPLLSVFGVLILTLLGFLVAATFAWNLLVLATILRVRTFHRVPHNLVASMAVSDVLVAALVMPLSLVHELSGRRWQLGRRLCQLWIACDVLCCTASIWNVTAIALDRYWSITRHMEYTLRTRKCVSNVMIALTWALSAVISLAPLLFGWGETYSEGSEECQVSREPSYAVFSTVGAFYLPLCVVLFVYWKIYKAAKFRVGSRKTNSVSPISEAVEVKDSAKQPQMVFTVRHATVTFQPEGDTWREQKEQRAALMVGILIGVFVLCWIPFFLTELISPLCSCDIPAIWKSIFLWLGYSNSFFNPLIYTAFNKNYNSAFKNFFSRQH
# Sequence of bovine Dopamine Receptor (DR), Non-selective Binding, DRD1 (gene 281125) (Q95136 whole entry, looked up): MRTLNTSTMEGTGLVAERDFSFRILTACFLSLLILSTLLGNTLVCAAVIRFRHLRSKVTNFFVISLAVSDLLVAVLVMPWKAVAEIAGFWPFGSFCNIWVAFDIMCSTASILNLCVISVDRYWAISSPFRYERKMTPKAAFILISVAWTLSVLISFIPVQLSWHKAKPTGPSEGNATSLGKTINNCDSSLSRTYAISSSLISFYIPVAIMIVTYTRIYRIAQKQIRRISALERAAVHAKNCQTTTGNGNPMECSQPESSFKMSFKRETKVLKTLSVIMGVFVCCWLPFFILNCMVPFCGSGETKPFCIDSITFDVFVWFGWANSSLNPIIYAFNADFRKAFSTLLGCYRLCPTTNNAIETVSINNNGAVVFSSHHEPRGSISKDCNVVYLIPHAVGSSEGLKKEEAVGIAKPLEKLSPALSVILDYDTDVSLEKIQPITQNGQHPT
smiles,measurement,setting,value
Cc1cc(O)c(C)c(C)c1O,outcome,[1],inactive
CC(O)COCC(C)O (stereo not drawn),outcome,[2],inactive
COc1ccc(C(C)=O)cc1,outcome,[3],inactive
C=CCOCC(O)CO (stereo not drawn),AC50,[2],25 µM (active)
Cc1ccc(C(C)(C)O)cc1,outcome,[2],inactive
Cc1cc(N)n(-c2ccccc2)n1,outcome,[2],inactive
O=S1(=O)CC(Cl)(Cl)C(Cl)(Cl)C1,outcome,[1],inactive
CC(C)(O)CCc1ccccc1,outcome,[2],inactive
CC(=O)CCC=C(C)CCC=C(C)C,AC50,[2],43.3 µM (active)
O=C1OCc2ccccc21,outcome,[4],inactive
O=C1OC2(c3ccc(O)cc3Oc3cc(O)ccc32)c2ccccc21,AC50,[2],18.2 µM (active)
same,outcome,[5],inactive
same,outcome,[1],inactive
C#C[C@]1(O)CC[C@H]2[C@@H]3CCc4cc(O)ccc4[C@H]3CC[C@@]21C,AC50,[6],38.4 µM (active)
same,outcome,[5],inactive
same,AC50,[4],6.76 µM (active)
CC/C(=C(\c1ccccc1)c1ccc(OCCN(C)C)cc1)c1ccccc1,outcome,[7],inactive
same,outcome,[8],inactive
same,AC50,[9],22.9 µM (active)
same,AC50,[10],19.1 µM (active)
same,AC50,[11],6.95 µM (active)
same,outcome,[1],inactive
same,AC50,[12],6.32 µM (active)
same,AC50,[13],4.89 µM (active)
same,AC50,[14],9.54 µM (active)
same,outcome,[15],inactive
O=[N+]([O-])c1cc(N(CCO)CCO)ccc1NCCO,outcome,[5],inactive
c1ccc(Sc2ccccc2)cc1,outcome,[2],inactive
CC(=O)c1ccc(C)cc1,outcome,[2],inactive
CCCCCCCCCCCCS,AC50,[2],25 µM (active)
CC1=CC(C)C(C=O)C(C)C1 (stereo not drawn) (tested in a mixture with another compound),outcome,[5],inactive
CCCCCC1C(=O)CCC1CC(=O)OC (stereo not drawn),outcome,[1],inactive
O=C(c1ccc(OCCN2CCCCC2)cc1)c1c(-c2ccc(O)cc2)sc2cc(O)ccc12,AC50,[16],25 µM (active)
same,AC50,[7],10.3 µM (active)
same,AC50,[17],3.07 µM (active)
same,AC50,[8],1.02 µM (active)
same,AC50,[10],5.18 µM (active)
same,AC50,[11],3.5 µM (active)
same,AC50,[1],0.508 µM (active)
same,AC50,[12],3.57 µM (active)
same,outcome,[3],inactive
same,AC50,[13],2.27 µM (active)
same,AC50,[4],6.13 µM (active)
same,AC50,[18],9.52 µM (active)
same,AC50,[19],10.5 µM (active)
same,AC50,[14],2.78 µM (active)
same,AC50,[20],11.8 µM (active)
COc1ccccc1NC(=O)CC(C)=O,AC50,[2],14.6 µM (active)
